Data taken from PubChem BioAssay AID1159580 (chemical genetic matrix, 2015).
Screen size: about 5,500 compounds; about 2,000 (36%) were called active. Not shown: some 18% with an inconclusive outcome. Rule as the data show it: active = normalized growth mostly below about 0.91 (no sharp cut-off); inconclusive = no clear call, values can overlap the other calls; inactive = mostly above about 0.92. The list shows a part of the results.

Test: chemical genetic growth profiling, strain panel (AID 1159580);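 also: tested at 20 µM; growth read once vehicle control cultures reached saturation at 30 °C; 1 = growth at the plate median or of vehicle wells; lower values mean less growth of the strain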
Settings: growth OD

Measured: normalized growth

C[C@]12CCC3c4ccc(O)cc4CCC3C1CC[C@@H]2OC(=O)CCC1CCCC1 (stereo not given in full)
inactive: S. cerevisiae deletion strains, locus YJR075W, strain HOC1, active compounds read low 0.988 | S. cerevisiae deletion strains, locus YKL009W, strain mrt4, active compounds read low 0.986 | S. cerevisiae deletion strains, locus YKL068W, active compounds read low 0.991 | S. cerevisiae deletion strains, locus YKL085W, strain MDH1 (second series), active compounds read low 0.998 | S. cerevisiae deletion strains, locus YKL085W, strain MDH1, active compounds read low 0.998 | S. cerevisiae deletion strains, locus YKL160W, strain elf1, active compounds read low 1.03 | S. cerevisiae deletion strains, locus YKL190W, strain CNB1, active compounds read low 0.992 | S. cerevisiae deletion strains, locus YKR001C, strain vps1, active compounds read low 0.973 | S. cerevisiae deletion strains, locus YKR026C, strain gcn3, active compounds read low 1.01 | S. cerevisiae deletion strains, locus YKR091W, strain srl3, active compounds read low 1.02 | S. cerevisiae deletion strains, locus YLL001W, strain dnm1, active compounds read low 1.03 | S. cerevisiae deletion strains, locus YLL026W, active compounds read low 1.01 | S. cerevisiae deletion strains, locus YLL041C, strain sdh2, active compounds read low 1 | S. cerevisiae deletion strains, locus YLR027C, strain aat2, active compounds read low 0.995 | S. cerevisiae deletion strains, locus YLR039C, strain RIC1, active compounds read low 0.984 | S. cerevisiae deletion strains, locus YLR058C, strain SHM2, active compounds read low 0.991 | S. cerevisiae deletion strains, locus YLR102C, strain apc9, active compounds read low 1.01 | S. cerevisiae deletion strains, locus YLR113W, strain HOG1, active compounds read low 1.06 | S. cerevisiae deletion strains, locus YLR221C, strain rsa3, active compounds read low 1.02 | S. cerevisiae deletion strains, locus YLR258W, strain gsy2, active compounds read low 1.01 | S. cerevisiae deletion strains, locus YLR262C, strain YPT6 (second series), active compounds read low 1.02 | S. cerevisiae deletion strains, locus YLR262C, strain YPT6, active compounds read low 0.897 | S. cerevisiae deletion strains, locus YLR268W, strain sec22, active compounds read low 0.993 | S. cerevisiae deletion strains, locus YLR320W, strain mms22, active compounds read low 1.03 | S. cerevisiae deletion strains, locus YLR330W, strain CHS5, active compounds read low 0.984 | S. cerevisiae deletion strains, locus YLR342W, strain FKS1 (second series), active compounds read low 1 | S. cerevisiae deletion strains, locus YLR342W, strain FKS1, active compounds read low 1.01 | S. cerevisiae deletion strains, locus YLR357W, strain rsc2, active compounds read low 1.03 | S. cerevisiae deletion strains, locus YLR370C, strain arc18, active compounds read low 1.02 | S. cerevisiae deletion strains, locus YLR371W, strain rom2, active compounds read low 1.03 | S. cerevisiae deletion strains, locus YLR384C, strain iki3, active compounds read low 1 | S. cerevisiae deletion strains, locus YLR418C, strain cdc73, active compounds read low 1.03 | S. cerevisiae deletion strains, locus YML016C, strain PPZ1, active compounds read low 0.988 | S. cerevisiae deletion strains, locus YML032C, strain rad52, active compounds read low 0.986 | S. cerevisiae deletion strains, locus YML120C, strain ndi1, active compounds read low 1.03 | S. cerevisiae deletion strains, locus YML124C, strain tub3, active compounds read low 0.991 | S. cerevisiae deletion strains, locus YMR058W, strain fet3, active compounds read low 1.01 | S. cerevisiae deletion strains, locus YMR078C, strain ctf18, active compounds read low 1.01 | S. cerevisiae deletion strains, locus YMR125W, strain sto1, active compounds read low 1.02 | S. cerevisiae deletion strains, locus YMR129W, active compounds read low 1.02 | S. cerevisiae deletion strains, locus YMR205C, strain PFK2, active compounds read low 1.01 | S. cerevisiae deletion strains, locus YMR223W, strain ubp8, active compounds read low 1.04 | S. cerevisiae deletion strains, locus YMR231W, strain pep5, active compounds read low 1 | S. cerevisiae deletion strains, locus YMR307W, strain GAS1, active compounds read low 0.998 | S. cerevisiae deletion strains, locus YNL067W, strain RPL9B, active compounds read low 0.988 | S. cerevisiae deletion strains, locus YNL071W, strain lat1, active compounds read low 1.01 | S. cerevisiae deletion strains, locus YNL128W, strain TEP1, active compounds read low 0.976 | S. cerevisiae deletion strains, locus YNL183C, strain NPR1, active compounds read low 0.982 | S. cerevisiae deletion strains, locus YNL209W, strain ssb2, active compounds read low 1.01 | S. cerevisiae deletion strains, locus YNL233W, strain BNI4, active compounds read low 0.993 | S. cerevisiae deletion strains, locus YNL248C, strain rpa49, active compounds read low 1.02 | S. cerevisiae deletion strains, locus YNL250W, strain rad50, active compounds read low 1.01 | S. cerevisiae deletion strains, locus YNL271C, strain bni1, active compounds read low 0.999 | S. cerevisiae deletion strains, locus YNL298W, strain CLA4, active compounds read low 0.999 | S. cerevisiae deletion strains, locus YNL307C, strain MCK1, active compounds read low 0.996 | S. cerevisiae deletion strains, locus YNL322C, strain KRE1 (second series), active compounds read low 1.04 | S. cerevisiae deletion strains, locus YNL322C, strain KRE1, active compounds read low 0.998 | S. cerevisiae deletion strains, locus YNR049C, strain mso1, active compounds read low 1.03 | S. cerevisiae deletion strains, locus YNR052C, strain pop2, active compounds read low 1.01 | S. cerevisiae deletion strains, locus YOL006C, strain TOP1, active compounds read low 0.976 | S. cerevisiae deletion strains, locus YOL012C, strain htz1 1.23 | S. cerevisiae deletion strains, locus YOL147C, strain pex11, active compounds read low 1.01 | S. cerevisiae deletion strains, locus YOR001W, strain rrp6, active compounds read low 0.995 | S. cerevisiae deletion strains, locus YOR061W, strain CKA2, active compounds read low 0.969 | S. cerevisiae deletion strains, locus YOR069W, strain VPS5, active compounds read low 0.994 | S. cerevisiae deletion strains, locus YOR070C, strain gyp1, active compounds read low 1.02 | S. cerevisiae deletion strains, locus YOR080W, strain dia2, active compounds read low 0.998 | S. cerevisiae deletion strains, locus YOR083W, strain WHI5, active compounds read low 1.05 | S. cerevisiae deletion strains, locus YOR106W, strain vam3, active compounds read low 1.04 | S. cerevisiae deletion strains, locus YOR136W, strain idh2, active compounds read low 0.991 | S. cerevisiae deletion strains, locus YOR144C, strain elg1, active compounds read low 0.992 | S. cerevisiae deletion strains, locus YOR184W, strain ser1, active compounds read low 0.99 | S. cerevisiae deletion strains, locus YOR231W, strain MKK1, active compounds read low 1.07 | S. cerevisiae deletion strains, locus YOR265W, strain rbl2, active compounds read low 1.01 | S. cerevisiae deletion strains, locus YOR270C, strain vph1, active compounds read low 1.06 | S. cerevisiae deletion strains, locus YOR290C, strain snf2, active compounds read low 0.986 | S. cerevisiae deletion strains, locus YOR316C, strain cot1, active compounds read low 0.989 | S. cerevisiae deletion strains, locus YPL051W, strain arl3, active compounds read low 1.01 | S. cerevisiae deletion strains, locus YPL055C, strain LGE1, active compounds read low 0.994 | S. cerevisiae deletion strains, locus YPL078C, strain atp4, active compounds read low 1.04 | S. cerevisiae deletion strains, locus YPL106C, strain sse1, active compounds read low 1.05 | S. cerevisiae deletion strains, locus YPL240C, strain hsp82, active compounds read low 0.996 | S. cerevisiae deletion strains, locus YPL241C, strain CIN2, active compounds read low 0.979 | S. cerevisiae deletion strains, locus YPL256C, strain CLN2, active compounds read low 1.03 | S. cerevisiae deletion strains, locus YPR119W, strain clb2, active compounds read low 1 | S. cerevisiae deletion strains, locus YPR141C, strain kar3, active compounds read low 0.996 | S. cerevisiae deletion strains, locus YPR163C, strain tif3, active compounds read low 1 | S. cerevisiae deletion strains, locus YPR167C, strain met16, active compounds read low 0.997 | S. cerevisiae deletion strains, strain wtn01, active compounds read low 1.01 | S. cerevisiae strains, strain wild type, active compounds read low 0.973
